The test system of this assay is Potassium Channel [KATP]. Description: off-target receptor, channel and CYP panel, profiling panel, selectivity assay for S1P3 agonist project, biochemical, Ricerca HitProfilingScreen, CYP450 (AID 540351). The note with it: Ricerca receptor/enzyme binding panel plus CYP450, at 30 µM, hits give high values.

Values without a mark were called inactive. How the calls were made is not given here.

One may read the inhibition as the percentage by which the read-out fell short of the control.

Consider `O=C(c1cc(C2CC2)on1)N(C1CCCCC1)C1CCCCC1`, for which the inhibition was 16%.

For the origin of these results see PubChem BioAssay AID540351 (The Scripps Research Institute Molecular Screening Center, 2011).
